Test results: PubChem BioAssay AID651871 (Sanford-Burnham Center for Chemical Genomics, 2012)
Several values for one entry are separate records, joined by “and”; a condition that tells them apart may be missing. Equal entries are not always repeated.

System: H9c2
Assay: cardiomyocyte survival under oxidative or metabolic stress – cell-based, panel, H9c2 and HL-1, ATP luminescence, set 2, SAR follow-up (AID 651871);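 also: cells exposed to stressor for 2 h before ATP readout; reference of the scale not given here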
Details: H9c2/HL-1 cardiomyocytes, H2O2 oxidative stress; with H2O2, run 3, at 79 µM (top of the series)

SMILES | activity (protection/inhibition)
CCOC(=O)c1cccc(NC(=O)CNC(=O)c2cc(-c3cc(OC)c(OC)c(OC)c3)nc3ccccc23)c1 | 99%
COc1ccc2c(c1OC)C(=O)N1c3ccccc3C(=O)N(Cc3cccc(Cl)c3Cl)C21 (centres undefined) | 77.5% and 104% and 43.3%
COc1cc(-c2cc(C(=O)Nc3cccc(C(=O)NCc4ccccc4)c3)c3ccccc3n2)cc(OC)c1OC | 95.7%
COc1ccc2nc(-c3cc(OC)c(OC)c(OC)c3)cc(C(=O)NCC(=O)Nc3ccc(C(C)=O)cc3)c2c1 | 91.8% and 76.1%
